Unmarked numbers belong to inactive results.
The compounds below were run on Vero E6 infected with SARS-CoV-2 (assay: inhibition of SARS-CoV-2 cytopathic effect; higher = more antiviral protection, active = above 15). Settings: 100 nM; 48 h.

First: Nc1ccncc1 [dalfampridine]
Second: c1cnc(SCc2cccnc2)nc1 [tasuldine]
The “inhibition of SARS-CoV-2 cytopathic effect” value (“inhibition” for short) of the first is higher: 1.64% for the first, 0.38% for the second.

First: Cc1ccc(-c2cn3c4c(sc3n2)CCCC4)cc1 [pifithrin-cyclic]
Second: O=C(NCCN1CCCCC1)c1ccc(I)cc1 [N-[2-(piperidinylamino)ethyl]-4-iodobenzamide]
The “inhibition” value of the first is higher: 1.98% for the first, -0.15% for the second.

Compared with `NS(=O)(=O)c1ccc2c(c1)C1C=CCC1C(c1ccc(Br)cc1)N2` (stereo unspecified), `CS(=O)(=O)c1ccc(C2=C(c3ccccc3)C(=O)OC2)cc1` [rofecoxib] is higher in “inhibition” value: -1.73% for the first, -0.87% for the second.

First: CC[N+](CC)(CC(=O)Nc1c(C)cccc1C)Cc1ccccc1 [denatonium-benzoate]
Second: Cc1cccc(C)c1NC(=O)[C@@H](C)N [tocainide]
The “inhibition” value of the first is higher: -2.46% for the first, -6.26% for the second.

Compared with `CC(C)(C)Nc1nc(Nc2ccc(C(N)=O)cc2)cc(N)c1C#N`, `Nc1ncnc(Nc2ccc(Cl)cc2)n1` [chlorazanil] is lower in “inhibition” value: -0.39% for the first, -1.09% for the second.

Compared with `CCCNC(C)C(=O)Nc1ccccc1C` (stereo unspecified) [prilocaine], `C[C@H](N/C(=N/C#N)Nc1cccc2ncccc12)c1ccccc1` is lower in “inhibition” value: -0.81% for the first, -3.44% for the second.

Going from `CCOC(=O)C1=C[C@]2(CC)CCCN3CCc4c(n1c1ccccc41)[C@@H]32` [vinpocetine] to `CCCOC(C(=O)OC1CCN(C)CC1)(c1ccccc1)c1ccccc1` [propiverine], the “inhibition” value falls from 4.53% to 0.85%.

Compared with `CC(C)[C@](O)(c1ccc2cc(OC(F)F)c(OC(F)F)cc2c1)c1c[nH]nn1`, `COc1cc2c(cc1OC)-c1cc3nc4ccccc4nc3n1C(C)(C)C2` is lower in “inhibition” value: 2.85% for the first, 1.86% for the second.

First: O=c1[nH]c(=O)n([C@H]2CCCO2)cc1F (racemic) [ftorafur]
Second: CCn1cc(C(=O)O)c(=O)c2cc(F)c(N3CCNC(C)C3)c(F)c21 (stereo unspecified) [lomefloxacin]
The “inhibition” value of the first is higher: 6.11% for the first, -1.13% for the second.

Compared with `O=C(O)/C=C/CO` [trans-4-hydroxycrotonic-acid], `O=C(O)c1ccc(O)c2ncccc12` is lower in “inhibition” value: 1.39% for the first, 1.3% for the second.

Compared with `CN1CCN(CCCCN2C(=O)CN(/N=C/c3ccc(-c4ccc(Cl)cc4)o3)C2=O)CC1` [azimilide], `CCn1c(=O)c(-c2ccc(Cl)cc2Cl)cc2cnc(Nc3ccc(N4CCNCC4)c(F)c3)nc21` is lower in “inhibition” value: 2.48% for the first, -1.93% for the second.

Going from `CCCCN(CCCC)CC(O)c1cc(Cl)cc2c1-c1ccc(Cl)cc1/C2=C/c1ccc(Cl)cc1` (stereo unspecified) [lumefantrine] to `CC[n+]1c(-c2ccccc2)c2cc(N)ccc2c2ccc(N)cc21` [homidium], the “inhibition” value rises from 2.25% to 5.98%.

Compared with `O=C(CCCCCCNC(=O)c1cnc(N(c2ccccc2)c2ccccc2)nc1)NO`, `O=C1C=CC(=O)C2=C1C1c3ccccc3C2c2ccccc21` is lower in “inhibition” value: 2.13% for the first, -0.03% for the second.

Going from `CC(=O)O[C@]1(C(C)=O)CC[C@H]2[C@@H]3C[C@H](C)C4=CC(=O)C=C[C@]4(C)[C@@]3(F)[C@@H](O)C[C@@]21C` [fluorometholone-acetate] to `C[C@H](CCC(=O)O)[C@H]1CC[C@H]2[C@@H]3CC[C@@H]4C[C@H](O)CC[C@]4(C)[C@H]3C[C@H](O)[C@]12C` [deoxycholic-acid], the “inhibition” value falls from -0.18% to -1.84%.

First: NCCS(=O)(=O)O [taurine]
Second: CCCNCCc1ccc(NS(=O)(=O)c2ccc(OC(F)(F)F)cc2)cc1
The “inhibition” value of the first is lower: -1.56% for the first, -0.23% for the second.

First: CCCC(O)C(CC)CO (stereo unspecified) [2-ethyl-1,3-hexanediol]
Second: CC(C)NCC(O)c1ccc(N)c(C#N)c1 (stereo unspecified) [cimaterol]
The “inhibition” value of the first is lower: 1.14% for the first, 10.5% for the second.

First: COc1cc(S(C)(=O)=O)ccc1Nc1nc2ccc(-c3ccc(NC(=O)[C@H](C)c4ccc(F)cc4)cc3)cn2n1
Second: CCOc1ccc(Cc2cc([C@@H]3O[C@H](SC)[C@@H](O)[C@H](O)[C@H]3O)ccc2Cl)cc1 [sotagliflozin]
The “inhibition” value of the first is higher: 0.88% for the first, -1.14% for the second.

First: CC1C=CC=CCCC=CC=CC=CC=CC(OC2OC(C)C(O)C(N)C2O)CC2OC(O)(CC(O)C(O)CCC(O)CC(O)CC(O)CC(=O)OC(C)C(C)C1O)CC(O)C2C(=O)O (stereo unspecified) [nystatin]
Second: CC[C@@H]1C(=O)OC[C@@H]1Cc1cncn1C [pilocarpine]
The “inhibition” value of the first is lower: -1.14% for the first, 1.22% for the second.

From the supplement of paper PMC13380429
